Inconclusive results are not listed. Activity calls are given as the source filed them. Calls come from the whole dose curve; as a rule, active = well fitted cell-killing curve with a large enough effect in the repeat runs; inconclusive = weak or mixed curves, or effect the other way; inactive = flat fitted curve, though single readings scatter.
Assay: qHTS RealTime-Glo MT Cell Viability Assay in HepG2 cells - 40 hour (AID 1224870); note: nearly all actives have a fitted effect of over 50% in size
Settings: RealTime-Glo luminescence; series mostly up to 76.8 µM
Outline: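 Real-time viability: cells seeded at 600 per well together with NanoLuc and cell-permeant prosubstrate, compounds added after 5 h incubation. Luminescence tracked at 0, 8, 16, 24, 32 and 40 h of exposure.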

Row | Compound | outcome
1 | C=CCN=C=S | inactive
2 | COc1nc(NC(C)C)nc(NC(C)C)n1 | inactive
3 | ClC(Cl)c1ccccc1 | inactive
4 | O=P1(NCCCl)OCCCN1CCCl (stereo not given) | inactive
5 | CN(C)C(=O)Nc1cccc(C(F)(F)F)c1 | inactive
6 | COC(C)(C)CCCC(C)C/C=C/C(C)=C/C(=O)OC(C)C (stereo not given) | inactive
7 | Cc1cc(O)ccc1Cl | inactive
8 | O=C(O)Cc1ccccc1 | inactive
9 | OC[C@@H](O)[C@H]1O[C@@H]2O[C@H](C(Cl)(Cl)Cl)O[C@@H]2[C@H]1O | inactive
10 | CNC(=O)O/N=C(\SC)C(=O)N(C)C | inactive
11 | CCOc1ccc(N)cc1 | inactive
12 | CN(C)NC(=O)CCC(=O)O | inactive
13 | Sc1ccccc1 | inactive
14 | Cc1ccc(N)cc1 | inactive
15 | CNC(=O)Oc1cccc2ccccc12 | inactive
16 | Cc1ccc(O)c(C)c1 | inactive
17 | OCC(O)CCl (stereo not given) | inactive
18 | Nc1cc(Cl)cc(Cl)c1 | inactive
19 | N#Cc1ccccn1 | inactive
20 | COC(=O)Nc1cccc(OC(=O)Nc2cccc(C)c2)c1 | inactive
21 | CC(=O)/C=C/c1ccccc1 | inactive
22 | CC[N+](=O)[O-] | inactive
23 | COS(=O)(=O)OC | inactive
24 | C=C(C)C(=O)OCC(CC)CCCC (stereo not given) | inactive
25 | OCCCCO | inactive
26 | OCc1ccco1 | inactive
27 | CC(C)CCCCCCOC(=O)c1ccccc1C(=O)OCCCCCCC(C)C | inactive
28 | CN(C)C(=O)Cl | inactive
29 | CCCOC(=O)c1ccccc1C(=O)OCCC | inactive
30 | CCNc1nc(Cl)nc(NC(C)C)n1 | inactive
